Laboratory results from PMC4336329 (PLoS ONE, 2015).
In all, about 310,000 compounds went through this assay and about 14,000 (4.5%) showed an effect of 50% or more. Effects have a minus sign here. For the sample, strong results were picked, then their nearest neighbours and some compounds at random.

The compounds below were run against human ether-à-go-go-related gene (hERG) potassium channel (human, UniProt Q12809) (assay: primary screen, population patch clamp on CHO cells stably expressing hERG; higher = less effect of the substance).
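Further: peak tail current of the secondary pulse compared with the same well before compound.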

Chain of human ether-à-go-go-related gene (hERG) potassium channel (Q12809 whole entry, looked up): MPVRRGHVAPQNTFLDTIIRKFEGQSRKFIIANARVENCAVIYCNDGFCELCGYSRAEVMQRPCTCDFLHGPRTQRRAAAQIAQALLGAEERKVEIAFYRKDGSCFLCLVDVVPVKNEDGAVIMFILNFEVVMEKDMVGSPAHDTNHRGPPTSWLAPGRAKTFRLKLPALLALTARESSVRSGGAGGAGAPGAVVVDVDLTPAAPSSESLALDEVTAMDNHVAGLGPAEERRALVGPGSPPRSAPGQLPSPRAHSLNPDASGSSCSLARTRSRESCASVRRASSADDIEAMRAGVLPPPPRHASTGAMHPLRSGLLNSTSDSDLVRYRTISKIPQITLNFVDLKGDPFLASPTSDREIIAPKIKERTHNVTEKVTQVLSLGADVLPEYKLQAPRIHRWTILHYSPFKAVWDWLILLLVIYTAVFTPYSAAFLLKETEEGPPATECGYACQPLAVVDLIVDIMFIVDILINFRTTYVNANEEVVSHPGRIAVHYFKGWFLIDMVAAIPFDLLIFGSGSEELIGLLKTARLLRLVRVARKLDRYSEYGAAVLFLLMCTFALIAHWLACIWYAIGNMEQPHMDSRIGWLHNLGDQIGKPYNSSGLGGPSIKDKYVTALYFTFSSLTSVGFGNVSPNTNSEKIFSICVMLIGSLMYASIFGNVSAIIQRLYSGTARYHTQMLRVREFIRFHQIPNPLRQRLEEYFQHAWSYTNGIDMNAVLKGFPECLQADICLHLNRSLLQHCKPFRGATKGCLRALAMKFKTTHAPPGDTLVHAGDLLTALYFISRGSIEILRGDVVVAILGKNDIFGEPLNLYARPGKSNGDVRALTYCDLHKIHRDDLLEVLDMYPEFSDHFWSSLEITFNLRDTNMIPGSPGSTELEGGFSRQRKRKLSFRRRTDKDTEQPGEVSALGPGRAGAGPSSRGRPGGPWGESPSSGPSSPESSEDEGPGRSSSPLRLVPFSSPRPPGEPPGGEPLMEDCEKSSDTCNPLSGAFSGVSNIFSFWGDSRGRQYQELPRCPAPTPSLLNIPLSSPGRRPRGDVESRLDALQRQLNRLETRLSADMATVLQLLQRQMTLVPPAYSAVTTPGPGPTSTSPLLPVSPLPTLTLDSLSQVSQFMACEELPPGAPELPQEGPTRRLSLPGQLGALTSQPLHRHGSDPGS

First: Cc1nn(Cc2ccccc2Cl)c(C)c1C(=O)OCC(=O)N1CC(C)OC(C)C1 (stereo not drawn)
Second: Cc1nn(-c2ccccc2)c(C)c1C(=O)OCC(=O)Nc1ccccc1
The “hERG current change (%, negative = inhibition) at 10uM” value of the first is higher: 1.43% for the first, -7.85% for the second.

Compared with `Clc1ccc(N2CCN(Cc3ccco3)CC2)cc1`, `COc1ccc(N2CCN(C(=O)c3cccn4c(=O)c5ccccc5nc34)CC2)cc1` is lower in “hERG current change (%, negative = inhibition) at 10uM” value: -14.2% for the first, -60.1% for the second.

Compared with `CCOC(=O)Cc1c(C)nc2c(-c3ccccc3)c[nH]n2c1=O`, `Cc1nc2c(-c3ccccc3)c(C)nn2c(C)c1CCC(=O)NCc1ccco1` is lower in “hERG current change (%, negative = inhibition) at 10uM” value: 2.48% for the first, -29.9% for the second.

Compared with `Cc1nn(S(=O)(=O)N2CCOCC2)c(C)c1Br`, `CCCCN(C)CCNC(=O)CN1C(=O)CSc2ccc(S(=O)(=O)N3CCOCC3)cc21` is higher in “hERG current change (%, negative = inhibition) at 10uM” value: -0.162% for the first, 2.2% for the second.

Compared with `O=C(O)C(Cc1ccccc1)N1C(=O)c2c(Cl)c(Cl)c(Cl)c(Cl)c2C1=O` (stereo not drawn), `CSc1nnc(NC(=O)c2nc(S(=O)(=O)Cc3ccccc3)ncc2Cl)s1` is lower in “hERG current change (%, negative = inhibition) at 10uM” value: 3% for the first, 0.719% for the second.

Going from `COc1ccc(NS(=O)(=O)c2cc(NC(=O)C3CC3)ccc2N2CCCCC2)cc1` to `COc1cccc(NC(=O)c2ccc3c(c2)CCN3S(C)(=O)=O)c1`, the “hERG current change (%, negative = inhibition) at 10uM” value falls from 9.99% to 3.4%.

Going from `COC(=O)c1cccc([N+](=O)[O-])c1CN1CCCC(C(N)=O)C1` (stereo not drawn) to `COc1ccccc1C(=O)N/C(=C\c1ccc(Br)cc1)C(=O)N1CCCC1`, the “hERG current change (%, negative = inhibition) at 10uM” value falls from 18.4% to -48.6%.

Going from `O=C(N/C(=C/c1ccc(Br)cc1)C(=O)N1CCCCC1)c1ccccc1F` to `O=C(N/C(=C/c1ccc(Br)cc1)C(=O)N1CCCC1)c1ccccc1F`, the “hERG current change (%, negative = inhibition) at 10uM” value falls from -40.7% to -71.5%.

Compared with `O=C(N/C(=C\c1ccc(Br)cc1)C(=O)N1CCCC1)c1ccccc1F`, `COc1ccccc1C(=O)N/C(=C/c1ccc(Br)cc1)C(=O)N1CCCC1` is higher in “hERG current change (%, negative = inhibition) at 10uM” value: -71.8% for the first, -48.9% for the second.

Compared with `O=C(N/C(=C\c1ccc(Br)cc1)C(=O)N1CCOCC1)c1ccccc1Cl`, `O=C(COC(=O)/C=C/c1ccc(S(=O)(=O)N2CCOCC2)cc1)NCc1ccc(Cl)cc1` is higher in “hERG current change (%, negative = inhibition) at 10uM” value: -2.31% for the first, 1.35% for the second.

First: CCCCn1cnc2c(c1=O)c1nc3ccccc3nc1n2Cc1ccc2c(c1)OCO2
Second: CCOc1ccccc1NC(=O)CSc1nc2ccccc2c(=O)n1CC1CCCO1 (stereo not drawn)
The “hERG current change (%, negative = inhibition) at 10uM” value of the first is higher: 24.1% for the first, -68% for the second.

Compared with `O=C(NCCCNC(=O)c1cnccn1)c1cccc(Cl)c1`, `CC(=O)c1ccc(OCc2cc(C(=O)NCCc3ccc(Cl)cc3)no2)cc1` is lower in “hERG current change (%, negative = inhibition) at 10uM” value: -5.72% for the first, -29.7% for the second.

First: Cc1cccc(N2CCN(C(=O)c3cc4c(=O)n(C)c5ccccc5c4n3C)CC2C)c1 (stereo not drawn)
Second: O=C(c1cccn2c(=O)c3cc4ccccc4cc3nc12)N1CCN(c2ccccc2)CC1
The “hERG current change (%, negative = inhibition) at 10uM” value of the first is lower: -16% for the first, -7.73% for the second.

Compared with `Cc1ccc(S(=O)(=O)NCCC(=O)OCC(=O)Nc2ccccc2Cl)cc1`, `O=C(CCNC(=O)c1ccccc1Cl)Nc1nc(-c2ccccc2Cl)cs1` is higher in “hERG current change (%, negative = inhibition) at 10uM” value: -10.5% for the first, -7.92% for the second.

Compared with `O=C(c1cccn2c(=O)c3cc(Br)ccc3nc12)N1CCN(c2ccccn2)CC1`, `O=C(c1cccn2c(=O)c3ccccc3nc12)N1CCN(c2ccccn2)CC1` is lower in “hERG current change (%, negative = inhibition) at 10uM” value: -33.6% for the first, -53% for the second.

Compared with `O=C(c1cccn2c(=O)c3ccccc3nc12)N1CCC2(CC1)OCCO2`, `O=C(CSc1nc2ccccc2c(=O)n1CC1CCCO1)N1CCN(c2ccccc2)CC1` (stereo not drawn) is lower in “hERG current change (%, negative = inhibition) at 10uM” value: 5.98% for the first, -73.4% for the second.

Going from `COc1ccc(-c2cc(C(=O)N3CCN(c4ccccc4)CC3)c3ccccc3n2)cc1` to `O=C(CSc1nc2ccccc2c(=O)n1CCC(=O)N1CCN(c2ccccc2)CC1)NCC1CCCO1` (stereo not drawn), the “hERG current change (%, negative = inhibition) at 10uM” value falls from 5.37% to -45.6%.

Going from `COc1ccc2c(c1OC)C(=O)OC2C1c2c(cc3c(c2OC)OCO3)CCN1C` (stereo not drawn) to `COc1ccc(OC)c(NC(=O)CSc2nc3ccccc3c(=O)n2CC2CCCO2)c1` (stereo not drawn), the “hERG current change (%, negative = inhibition) at 10uM” value falls from -1.42% to -41.2%.

Compared with `COc1ccccc1N1CCN(C(=O)CSc2nc3ccccc3c(=O)n2CC2CCCO2)CC1` (stereo not drawn), `COc1ccccc1NC(=O)CSc1nc2ccccc2c(=O)n1CC1CCCO1` (stereo not drawn) is higher in “hERG current change (%, negative = inhibition) at 10uM” value: -67.6% for the first, 2.49% for the second.

Going from `O=C(CSc1nc2ccccc2c(=O)n1CC1CCCO1)NCc1ccccc1` (stereo not drawn) to `O=C(CSc1nc2ccccc2c(=O)n1CC1CCCO1)Nc1ccccc1` (stereo not drawn), the “hERG current change (%, negative = inhibition) at 10uM” value falls from -11% to -14.1%.

Going from `O=C1CN(C(=O)CSc2nc3ccccc3c(=O)n2CC2CCCO2)c2ccccc2N1` (stereo not drawn) to `O=C(CSc1nc2ccccc2c(=O)n1CC1CCCO1)Nc1ccccc1Cl` (stereo not drawn), the “hERG current change (%, negative = inhibition) at 10uM” value rises from -31.3% to -22.1%.

Going from `O=c1c2ccccc2nc(SCc2ccncc2)n1CC1CCCO1` (stereo not drawn) to `O=c1c2ccccc2nc(SCc2ccccc2)n1CC1CCCO1` (stereo not drawn), the “hERG current change (%, negative = inhibition) at 10uM” value rises from -54% to -6.67%.

Compared with `CC(C)(C)c1ccc(C(=O)NCC2CCCN2S(=O)(=O)c2ccccc2)cc1` (stereo not drawn), `O=C(Nc1ccccn1)c1ccc(Cl)c(S(=O)(=O)N2CCCCCC2)c1` is lower in “hERG current change (%, negative = inhibition) at 10uM” value: -6.28% for the first, -32.7% for the second.

Going from `Cc1ccc(C(=O)N/N=C2\CCSC2)cc1[N+](=O)[O-]` to `CN(C)CCNC(=O)CN1C(=O)CSc2ccc(S(=O)(=O)N3CCCCC3)cc21`, the “hERG current change (%, negative = inhibition) at 10uM” value rises from -2.95% to 12.5%.

Compared with `COc1ccccc1C(CNC(=O)CSc1ccc2ccccc2c1)N(C)C` (stereo not drawn), `O=c1oc(-c2ccccc2NS(=O)(=O)c2ccc3ccccc3c2)nc2ccccc12` is higher in “hERG current change (%, negative = inhibition) at 10uM” value: -34.9% for the first, 22.9% for the second.

First: COc1ccccc1NC(=O)Cn1cnc2c(cnn2-c2ccc(C)c(C)c2)c1=O
Second: Cc1nc2c(-c3ccc(F)cc3)c(C)nn2c(C)c1CCC(=O)Nc1ccccc1
The “hERG current change (%, negative = inhibition) at 10uM” value of the first is higher: 12.1% for the first, 0.666% for the second.

Compared with `Cc1[nH]c2ccccc2c1/C=N/NC(=O)c1cccc(S(=O)(=O)Nc2cccc(C(F)(F)F)c2)c1`, `O=C(Nn1c(-c2ccc(Br)cc2)nc2ccccc2c1=O)c1ccncc1` is higher in “hERG current change (%, negative = inhibition) at 10uM” value: 18.6% for the first, 20.2% for the second.

First: CCOC(=O)c1cccc(C(=O)Oc2ccccc2)n1
Second: Fc1cccc(CNCCc2c[nH]c3ccccc23)c1.O=C(O)C(=O)O
The “hERG current change (%, negative = inhibition) at 10uM” value of the first is higher: 14.6% for the first, -7.63% for the second.

First: Cc1cccc(-c2nsc(SCC(=O)NCc3ccco3)n2)c1
Second: Cc1nc2c(-c3ccc(F)cc3)c(C)nn2c(C)c1CCC(=O)NCc1ccco1
The “hERG current change (%, negative = inhibition) at 10uM” value of the first is higher: 15% for the first, -19.9% for the second.

Compared with `Cc1nc(N=C(N)N)nc2c(C)cccc12`, `Cc1nc2ncnn2c(C)c1CCC(=O)NC(C)CCc1ccco1` (stereo not drawn) is lower in “hERG current change (%, negative = inhibition) at 10uM” value: 25.2% for the first, -8.57% for the second.

Going from `C=CCOC(Cn1ccnc1)c1ccc(Cl)cc1Cl` (stereo not drawn) to `Clc1ccc(C(Cn2ccnc2)OCc2c(Cl)cccc2Cl)c(Cl)c1` (stereo not drawn), the “hERG current change (%, negative = inhibition) at 10uM” value falls from -29.6% to -32%.

Going from `Clc1ccc(C(c2ccc(Cl)cc2)n2cc[n+](CC(OCc3ccc(Cl)cc3Cl)c3ccc(Cl)cc3Cl)c2)cc1.[Cl-]` (stereo not drawn) to `COc1cccc(C2C(C(=O)c3cc4ccccc4o3)=C(O)C(=O)N2c2cc(C)on2)c1` (stereo not drawn), the “hERG current change (%, negative = inhibition) at 10uM” value rises from -62.8% to 7.91%.

Going from `CC(C)CCn1nnnc1C(c1ccc(F)cc1)N1CCC(C(N)=O)CC1` (stereo not drawn) to `Cc1nc2c(-c3ccc(F)cc3)c(C)nn2c(C)c1CCC(=O)NC(C)CCc1ccco1` (stereo not drawn), the “hERG current change (%, negative = inhibition) at 10uM” value falls from -21.4% to -68.8%.

Going from `Cc1c(CC(=O)NCCCO)c(=O)oc2cc3c(cc12)CCC(C)(C)O3` to `Cc1c(CC(=O)NCCCC(=O)O)c(=O)oc2cc3c(cc12)CCC(C)(C)O3`, the “hERG current change (%, negative = inhibition) at 10uM” value falls from 17.6% to -64.5%.

First: Cc1c(CC(=O)NCCCCCC(=O)O)c(=O)oc2cc3c(cc12)CCC(C)(C)O3
Second: CCCCN(C)CCNC(=O)CN1C(=O)CSc2ccc(S(=O)(=O)N3CCCC3)cc21
The “hERG current change (%, negative = inhibition) at 10uM” value of the first is higher: 9.83% for the first, -3.28% for the second.

First: COC(=O)c1ccc(NC(=O)CCc2nnc3ccc(NCc4ccco4)nn23)cc1
Second: Cc1nc2c(-c3ccccc3)c(C)nn2c(C)c1CCC(=O)NC(C)CCc1ccco1 (stereo not drawn)
The “hERG current change (%, negative = inhibition) at 10uM” value of the first is higher: 18.4% for the first, -66.6% for the second.

Going from `CCCCN(CCCC)CCNC(=O)CN1C(=O)CSc2ccc(S(=O)(=O)N3CCCCC3)cc21` to `CCCCN(CCCC)CCNC(=O)CN1C(=O)CSc2ccc(S(=O)(=O)N3CCOCC3)cc21`, the “hERG current change (%, negative = inhibition) at 10uM” value rises from -74.7% to -38.8%.

Compared with `CCCCN(C)CCNC(=O)CN1C(=O)CSc2ccc(S(=O)(=O)N3CCCCC3)cc21`, `CC(C)c1ccc(S(=O)(=O)N(C)C2(C)CCS(=O)(=O)C2)cc1` (stereo not drawn) is higher in “hERG current change (%, negative = inhibition) at 10uM” value: -50.6% for the first, -46.9% for the second.

First: CC(=O)c1c(C(C)=O)c(C)n(NC(=O)c2ccncc2)c1C
Second: COCCN(C(=O)CNC(=O)c1ccco1)C(C(=O)NC1CCCCC1)c1cccnc1 (stereo not drawn)
The “hERG current change (%, negative = inhibition) at 10uM” value of the first is lower: 8.37% for the first, 20.1% for the second.

First: Cc1cc(Cl)ccc1OCC(=O)OCC(=O)NC1CCS(=O)(=O)C1 (stereo not drawn)
Second: Cc1cccc(-n2ccnc2SCC(=O)Nc2ccc3c(c2)OCCO3)c1
The “hERG current change (%, negative = inhibition) at 10uM” value of the first is higher: -12.2% for the first, -14% for the second.

`CC(=O)Nc1cc2c(cc1NC(=O)Cn1nc(-c3ccccc3)ccc1=O)OCCO2` was tested, and the “hERG current change (%, negative = inhibition) at 10uM” value was 11.9%.
